# Laboratory results from PubChem BioAssay (NCATS).
# Values without a mark were called inactive. Records with an inconclusive call do not appear. The source made the active and inactive calls. Calls follow the shape of the dose curve; as a rule, active = well fitted curve in the direction sought with a large enough effect; inconclusive = small, poorly fitted or top-dose-only effect, or another doubt; inactive = no such curve, though single readings can be large; an effect the other way counts as inactive or inconclusive.
# System: not listed separately
# Assay: Validation screen for small molecules that induce DNA re-replication in MCF 10A normal breast cells (AID 463097); also: nearly all actives have a fitted effect of over 60% in size; also: potency is read from the fitted curve at half-maximal effect; as to re-replication induction: 0% is about no effect
# Conditions: MCF 10A cells, DNA re-replication phenotype imaging; series mostly up to 46.1 µM; re-replication induction: at the top concentration
# How it was run: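 Read-out is Hoechst total nuclear intensity by fluorescence scanning imager, flagging increased high-DNA-content nuclei. Compounds were incubated with MCF 10A cells for 48 hr (37 C, 5% CO2) before 40 min staining.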
SMILES,Potency,re-replication induction
COc1cc2nc(N3CCN(C(=O)c4ccco4)CC3)nc(N)c2cc1OC,15.8 µM (active),
CN(C)c1nc(N(C)C)nc(N(C)C)n1,,2.76%
CN(C)CCC=C1c2ccccc2C=Cc2ccccc21,,7.69%
Cn1c(=O)c2c(ncn2C)n(C)c1=O,,-3.5%
COc1ccc2[nH]cc(CCNC(C)=O)c2c1,,8.51%
CCCNCC(O)COc1ccccc1C(=O)CCc1ccccc1 (stereo not given),,-1.38%
NC(=O)OCC(COC(N)=O)c1ccccc1,,-1.13%
Nc1nc2c(ncn2COC(CO)CO)c(=O)[nH]1,,2.22%
Cn1c(=O)c2[nH]cnc2n(C)c1=O,,-0.106%
NCCc1cnc[nH]1,,-3.36%
CN(C)CCOC(c1ccccc1)c1ccccc1,,-0.686%

# Target: Ubiquitin carboxyl-terminal hydrolase 2 (Homo sapiens) (UniProt O75604)
# Sequence (O75604 whole entry, looked up): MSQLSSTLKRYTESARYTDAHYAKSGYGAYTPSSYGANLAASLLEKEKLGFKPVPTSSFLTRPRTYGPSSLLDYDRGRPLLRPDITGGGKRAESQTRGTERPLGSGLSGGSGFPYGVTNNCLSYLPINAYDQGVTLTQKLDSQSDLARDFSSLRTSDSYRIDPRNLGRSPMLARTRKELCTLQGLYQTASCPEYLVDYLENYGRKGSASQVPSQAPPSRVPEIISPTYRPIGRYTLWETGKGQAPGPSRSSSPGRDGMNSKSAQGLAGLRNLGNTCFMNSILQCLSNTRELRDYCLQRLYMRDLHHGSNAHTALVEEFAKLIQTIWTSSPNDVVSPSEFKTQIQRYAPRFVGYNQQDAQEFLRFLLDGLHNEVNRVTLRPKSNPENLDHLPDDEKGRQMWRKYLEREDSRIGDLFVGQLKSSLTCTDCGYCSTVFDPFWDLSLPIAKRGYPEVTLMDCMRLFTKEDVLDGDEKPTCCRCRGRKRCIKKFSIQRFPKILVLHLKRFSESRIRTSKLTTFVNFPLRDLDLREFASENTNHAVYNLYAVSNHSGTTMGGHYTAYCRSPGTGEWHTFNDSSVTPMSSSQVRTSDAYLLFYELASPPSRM
# Assay: qHTS Validation Assay for Inhibitors of Ubiquitin-specific Protease USP2a Using CHOP2 as the Reporter (AID 463106);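 also: plate controls were DMSO for no effect and full inhibition by NEM for full effect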
# Conditions: USP2a cleavage of CHOP2 reporter, enzymatic; series mostly up to 38.3 µM; activity, negative = inhibition: at the top concentration
# How it was run: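 10nM USP2 core + cpd, 30min RT; add 25nM Ub-CHOP2/25nM substrate; 60min RT; FI 485/531nm. Buffer Tris pH 8.0, CaCl2, BME, CHAPS. Norm. to NEM = 100% inhibition; time-zero read flags fluorescent artifacts.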
row,SMILES,"activity, negative = inhibition"
1,N[C@@H](Cc1c[nH]c2ccc(O)cc12)C(=O)O,1.86%
2,CCOC(=O)Nc1ccc(NCc2ccc(F)cc2)nc1N,7.88%
3,CN1CCC(=C2c3ccccc3C=Cc3ccccc32)CC1,-0.394%
4,Nc1c2c(nc3ccccc13)CCCC2,3.53%
5,Fc1ccc([C@@H]2CCNC[C@H]2COc2ccc3c(c2)OCO3)cc1,-0.4%
6,CCC1(C)CC(=O)NC1=O (stereo not given),1.51%
7,CC(C)NCC(O)COc1ccc(CCOCC2CC2)cc1 (stereo not given),4.58%
8,CN(C)c1nc(N(C)C)nc(N(C)C)n1,-0.159%
9,NCCS(=O)(=O)O,-0.522%
10,CN(C)CCC=C1c2ccccc2C=Cc2ccccc21,2.05%
11,Cn1c(=O)c2c(ncn2C)n(C)c1=O,3.28%
12,CCC1(c2ccccc2)C(=O)NCNC1=O,-2.82%
13,COc1ccc2[nH]cc(CCNC(C)=O)c2c1,0.252%
14,CCCNCC(O)COc1ccccc1C(=O)CCc1ccccc1 (stereo not given),0.832%
15,CN1CCC(=C2c3ccccc3CC(=O)c3sccc32)CC1,0.693%
16,O=C(c1ccc(F)cc1)C1CCN(CCn2c(=O)[nH]c3ccccc3c2=O)CC1,-2.33%
17,CN1CCN(CCCN2c3ccccc3Sc3ccc(Cl)cc32)CC1,-3.78%
18,CC[N+](CC)(CC)CCOc1cccc(OCC[N+](CC)(CC)CC)c1OCC[N+](CC)(CC)CC,-4.35%
19,O=C1N(c2ccccc2)c2ccccc2C1(Cc1ccncc1)Cc1ccncc1,0.407%
20,NC(=O)OCC(COC(N)=O)c1ccccc1,-0.0751%
21,Nc1nc2c(ncn2COC(CO)CO)c(=O)[nH]1,-0.65%
22,CC(CCc1ccc(O)cc1)NCCc1ccc(O)c(O)c1 (stereo not given),-0.565%
23,COc1ccccc1N1CCN(CC(O)COc2cccc3ccccc23)CC1 (stereo not given),-8.54%
24,Cn1c(=O)c2[nH]cnc2n(C)c1=O,-0.865%
25,NCCc1cnc[nH]1,-0.531%
26,COc1cc2nc(N3CCN(C(=O)C4COc5ccccc5O4)CC3)nc(N)c2cc1OC (stereo not given),0.789%
27,CN(C)CCOC(c1ccccc1)c1ccccc1,3.43%
28,NC12CC3CC(CC(C3)C1)C2,-0.0492%
29,Cn1cnc2c1c(=O)[nH]c(=O)n2C,0.556%

# Target: DNA polymerase III PolC-type (Bacillus subtilis (strain 168)) (UniProt P13267)
# Sequence (P13267 whole entry, looked up): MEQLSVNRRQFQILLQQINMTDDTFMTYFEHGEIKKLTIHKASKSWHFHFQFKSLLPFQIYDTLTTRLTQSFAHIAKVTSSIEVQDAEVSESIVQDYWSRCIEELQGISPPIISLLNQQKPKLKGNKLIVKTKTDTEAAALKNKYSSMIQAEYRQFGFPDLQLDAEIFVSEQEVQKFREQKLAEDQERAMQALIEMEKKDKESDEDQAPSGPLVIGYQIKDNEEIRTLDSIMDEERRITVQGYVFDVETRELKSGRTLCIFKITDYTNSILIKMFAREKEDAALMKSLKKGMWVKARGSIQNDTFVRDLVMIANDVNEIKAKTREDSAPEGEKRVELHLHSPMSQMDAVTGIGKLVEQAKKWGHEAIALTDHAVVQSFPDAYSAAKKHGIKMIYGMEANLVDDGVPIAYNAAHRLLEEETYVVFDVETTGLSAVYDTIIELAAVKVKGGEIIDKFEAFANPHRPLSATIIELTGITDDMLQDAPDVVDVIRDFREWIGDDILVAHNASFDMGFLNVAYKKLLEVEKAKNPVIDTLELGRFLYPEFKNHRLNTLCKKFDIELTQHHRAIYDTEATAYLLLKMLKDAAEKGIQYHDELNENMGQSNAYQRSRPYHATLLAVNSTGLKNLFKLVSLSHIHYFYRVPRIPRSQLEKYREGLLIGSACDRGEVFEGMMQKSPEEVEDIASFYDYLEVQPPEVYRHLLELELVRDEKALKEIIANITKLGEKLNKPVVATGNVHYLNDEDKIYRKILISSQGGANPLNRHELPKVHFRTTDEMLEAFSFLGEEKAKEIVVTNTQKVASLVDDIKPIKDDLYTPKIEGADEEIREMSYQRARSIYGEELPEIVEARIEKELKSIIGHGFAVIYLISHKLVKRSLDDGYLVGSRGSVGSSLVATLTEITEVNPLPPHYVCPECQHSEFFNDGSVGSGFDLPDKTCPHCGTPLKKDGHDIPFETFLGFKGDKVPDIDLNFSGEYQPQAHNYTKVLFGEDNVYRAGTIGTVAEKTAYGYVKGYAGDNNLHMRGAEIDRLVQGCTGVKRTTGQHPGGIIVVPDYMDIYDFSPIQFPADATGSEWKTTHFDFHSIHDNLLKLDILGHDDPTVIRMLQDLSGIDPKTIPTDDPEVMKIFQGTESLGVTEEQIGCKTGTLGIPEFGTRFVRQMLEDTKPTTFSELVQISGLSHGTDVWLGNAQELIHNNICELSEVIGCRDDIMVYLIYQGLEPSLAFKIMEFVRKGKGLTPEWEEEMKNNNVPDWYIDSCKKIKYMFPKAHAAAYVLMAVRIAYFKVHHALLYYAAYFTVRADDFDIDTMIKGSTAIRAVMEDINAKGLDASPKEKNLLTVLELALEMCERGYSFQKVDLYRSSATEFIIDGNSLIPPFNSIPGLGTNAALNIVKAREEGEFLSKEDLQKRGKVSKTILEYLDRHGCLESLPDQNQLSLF
# Assay: qHTS Validation Assay for the Inhibitors of DNA Replication in Gram-Positive Bacteria (AID 485295); also: potency is read from the fitted curve at half-maximal effect;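 as to activity change, negative = inhibition: reconstituted holoenzyme with PolC plus beta clamp SSB and primase; PicoGreen fluorescence of double-stranded DNA made on primed circular M13 template; 0% = DMSO wells and -100% = EDTA-quenched background wells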
# Conditions: Gram-positive bacterial DNA replication assay; series mostly up to 57.1 µM; activity change, negative = inhibition: at the top concentration
# How it was run: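 Double-stranded DNA product detected by PicoGreen fluorescence after EDTA quench. Compound incubated with B. subtilis holoenzyme (PolC, beta subunit, SSB, primase) before substrate addition; primed replication of M13Gori with dNTPs and NTPs at room temperature; DMSO defines 0% inhibition.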
SMILES,"activity change, negative = inhibition",Potency
N[C@@H](Cc1c[nH]c2ccc(O)cc12)C(=O)O,-2.16%,
CCOC(=O)Nc1ccc(NCc2ccc(F)cc2)nc1N,-6.17%,
COc1cc2nc(N3CCN(C(=O)c4ccco4)CC3)nc(N)c2cc1OC,0.0533%,
CN1CCC(=C2c3ccccc3C=Cc3ccccc32)CC1,-1.56%,
Nc1c2c(nc3ccccc13)CCCC2,6.4%,
Fc1ccc([C@@H]2CCNC[C@H]2COc2ccc3c(c2)OCO3)cc1,1.47%,
O=C1c2c(O)ccc(O)c2C(=O)c2c(NCCNCCO)ccc(NCCNCCO)c21,,1.5 µM (active)
CCC1(C)CC(=O)NC1=O (stereo not given),0.873%,
CC(C)NCC(O)COc1ccc(CCOCC2CC2)cc1 (stereo not given),5.7%,
CN(C)c1nc(N(C)C)nc(N(C)C)n1,-4.57%,
NCCS(=O)(=O)O,2.91%,
CN(C)CCC=C1c2ccccc2C=Cc2ccccc21,1.79%,
Cn1c(=O)c2c(ncn2C)n(C)c1=O,0.122%,
CCC1(c2ccccc2)C(=O)NCNC1=O,-5.34%,
COc1ccc2[nH]cc(CCNC(C)=O)c2c1,4.29%,
CCCNCC(O)COc1ccccc1C(=O)CCc1ccccc1 (stereo not given),9.37%,
CN1CCC(=C2c3ccccc3CC(=O)c3sccc32)CC1,3.4%,
O=C(c1ccc(F)cc1)C1CCN(CCn2c(=O)[nH]c3ccccc3c2=O)CC1,-12%,
CN1CCN(CCCN2c3ccccc3Sc3ccc(Cl)cc32)CC1,-2.75%,
CC[N+](CC)(CC)CCOc1cccc(OCC[N+](CC)(CC)CC)c1OCC[N+](CC)(CC)CC,-4.76%,
O=C1N(c2ccccc2)c2ccccc2C1(Cc1ccncc1)Cc1ccncc1,-0.277%,
NC(=O)OCC(COC(N)=O)c1ccccc1,9.2%,
Nc1nc2c(ncn2COC(CO)CO)c(=O)[nH]1,2.43%,
CC(CCc1ccc(O)cc1)NCCc1ccc(O)c(O)c1 (stereo not given),8.37%,
COc1ccccc1N1CCN(CC(O)COc2cccc3ccccc23)CC1 (stereo not given),-6.33%,
Cn1c(=O)c2[nH]cnc2n(C)c1=O,-1.99%,
NCCc1cnc[nH]1,2.61%,
COc1cc2nc(N3CCN(C(=O)C4COc5ccccc5O4)CC3)nc(N)c2cc1OC (stereo not given),-0.986%,
NC12CC3CC(CC(C3)C1)C2,-4.32%,
Cn1cnc2c1c(=O)[nH]c(=O)n2C,0.237%,
